# Screening results from PubChem.
# HT1080 IDH1KD tx: qHTS for induction of synthetic lethality in tumor cells producing 2HG: qHTS for the HT-1080-IDH1KD cell line; AID 686971, 2013; HT-1080 IDH1 knockdown viability, ATP luminescence, 48 h; actives 2% (n = 360,000); Potency, µM (titrated, usually from 46.1 µM), inactives show top-dose activity, negative = toxicity, hits mostly cytotoxic;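 note: 0% = DMSO wells and -100% = cell-free medium wells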
#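 CellTiter-Glo luminescence after 48 h compound exposure at 37 degrees C of IDH1-knockdown HT-1080 cells in 5% FBS RPMI. %Activity scaled between DMSO wells and cell-free media wells, with curves fitted and assigned curve classes.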
# ATXN2 expr inh: Primary qHTS for Inhibitors of ATXN expression; HEK-293 ATXN2-luciferase reporter, luminescence, 24 h; Potency, µM (top dose mostly 57 µM), for the others: at the highest dose activity change, negative = inhibition, usual class: inhibitors; actives 0.72% (n = 360,000); AID 1745845, 2022; note: % is set by controls: 0 for no effect and ±100 for the full control effect; nearly all actives have a fitted effect of over 55% in size
#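 ATXN2-luciferase reporter cells (luciferase flanked by upstream and downstream ATXN2 gene portions) were treated 24 h at 37 °C with compounds at up to 57 uM. SteadyGlo luminescence gave expression; GF-AFC fluorescence gave viability.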
# KB-3-1 cytotox: qHTS assay for MDR1-selective chemotherapeutics: Primary screen using the parental adenocarcinoma cell KB-3-1. KB-3-1 viability, CellTiter-Glo ATP luminescence, 72 h. Potency, µM (titrated, usually from 46.1 µM), usual class: cytotoxic. actives 1.4% (n = 400,000); note: % is set by controls: 0 for no effect and ±100 for the full control effect; nearly all actives have a fitted effect of over 60% in size
#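 KB-3-1 parental drug-naive adenocarcinoma cells in DMEM/10% FBS, incubated 72 h at 37 C with pin-transferred compounds across a concentration series. Viability by CellTiter-Glo luminescence; concentration-response curves fitted after normalization.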
# HT1080NT lethal: qHTS for induction of synthetic lethality in tumor cells producing 2HG: qHTS for the HT-1080-NT fibrosarcoma cell line. AID 686970, 2013. HT-1080-NT fibrosarcoma viability, CellTiter-Glo ATP luminescence, 48 h. actives 1.6% (n = 360,000). Potency, µM (highest dose often 46.1 µM), without a hit: top-dose activity, negative = less viability, actives largely listed as cytotoxic;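 note: NT is the 2HG producing partner of a matched IDH1 knockdown line; 0% = DMSO-treated cells and -100% = media-only wells without cells; nearly all actives have a fitted effect of over 55% in size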
#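 750 cells/well, RPMI + 5% FBS; 2 h settle, compound pin-transfer, 48 h at 37 degrees C. CellTiter-Glo 10 min RT, luminescence. Normalized to DMSO and media-only wells.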
# KB-V1 cytotox: qHTS assay for MDR1-selective chemotherapeutics: Primary screen using the drug-selected MDR subline cells KB-V1. AID 1347076, 2019. KB-V1 MDR cells viability, CellTiter-Glo, 72 h. actives 3.4% (n = 400,000). Potency, µM (doses to about 46.1 µM), actives largely listed as cytotoxic; note: % is set by controls: 0 for no effect and ±100 for the full control effect; nearly all actives have a fitted effect of over 60% in size
#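 Following 72 h at 37 degrees C with compound, KB-V1 cell viability was read by CellTiter-Glo luminescence, medium being phenol-red-free DMEM plus 10% FBS; concentration-response parameters came from normalized, curve-fitted qHTS data.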
# ATXN viability: Viability Counterscreen for Primary qHTS for Inhibitors of ATXN expression; actives 0.49% (n = 400,000); S2 cells (HEK-293 line with an ATXN2-luciferase reporter) viability, CellTiter-Fluor protease fluorescence, 24 h; Potency, µM (highest dose often 56.7 µM), usual class: cytotoxic; note: nearly all actives have a fitted effect of over 40% in size
# The depositor's hits bear a star; i = inactive; ? = inconclusive; nt = no result shown; [ ] = dose if it differs, or a comment. The list is not random: actives were taken first. Their share in the collection is about 6.2%. Calls come from the whole dose curve; as a rule, active = well fitted curve in the direction sought with a large enough effect; inconclusive = small, poorly fitted or top-dose-only effect, or another doubt; inactive = no such curve, though single readings can be large; an effect the other way counts as inactive or inconclusive. Potency is the fitted concentration of half-maximal effect.
SMILES,HT1080 IDH1KD tx,ATXN2 expr inh,KB-3-1 cytotox,HT1080NT lethal,KB-V1 cytotox,ATXN viability
O=C(Nc1cccc(Cl)c1Cl)c1cc(S(=O)(=O)N2CCCc3ccccc32)ccc1F,nt,-11%,i,nt,i,i
O=C(CSc1nnc(SCc2ccccc2)s1)N/N=C/c1c(Cl)cccc1Cl,-10%,2%,i,-5%,?,i
COc1cccc(N=Nc2c(N)[nH][nH]c2=O)c1,-2%,-24%,i,-11%,18µM*,i
CC(=O)c1ccc(-n2c(=O)[nH]c(=O)c3c(N)c(C(=O)c4ccc(Cl)cc4)sc32)cc1,23µM*,-16%,i,21µM*,i,i
O=C(Nc1ccc(S(=O)(=O)NC2=NCCCCC2)cc1)c1ccc(Cl)c([N+](=O)[O-])c1,-25%,-14%,i,?,i,i
O=C(CN1CCN(CC(=O)Nc2ccc3c(c2)OC2(CCCCC2)O3)CC1)Nc1cccc(F)c1,-22%,1%,i,-5%,5.8µM*,?
Cc1cccc(C(=O)N2CCc3cc(-c4nc(NC(=O)CN5CCCC5)sc4C)ccc32)c1,?,-19%,i,?,i,i
C[C@@H]1CN(Cc2ccc3c(c2)CN(C(=O)CCc2nc4ccc(F)cc4[nH]2)CCO3)C[C@H](C)O1,nt,nt,nt,nt,nt,i
CCc1ccccc1OCC(=O)N(CC)CC(=O)NCc1ccc(F)cc1,-1%,nt,i,-4%,i,i
Cc1ccccc1-c1nn2c(=O)cc(CN3CCN(C(=O)/C=C/c4ccccc4)CC3)nc2s1,nt,-3%,i,nt,i,i
O=C(CCS(=O)(=O)c1ccc(Cl)cc1)NCCN1C(=O)S/C(=C\c2ccccc2F)C1=O,-4%,23%,i,-10%,13µM*,i
S=C1SCN(Cc2ccccn2)CN1Cc1ccco1,16µM*,?,i,?,?,?
CCCCn1c(NC(=O)c2ccco2)c(S(=O)(=O)c2ccc(C)cc2)c2nc3ccccc3nc21,-18%,2%,i,?,?,nt
COc1cccc(-c2nn(C)c3sc(C(=O)NCCc4cccc(C)c4)cc23)c1,nt,-30%,?,nt,i,i
Clc1cccc(CNc2ccn3nc(-c4ccc(OCCN5CCOCC5)cc4)cc3n2)c1,?,?,?,16µM*,?,nt
COc1ccc(CC(=O)Nc2cccc3ccccc23)cc1OC,-8%,?,i,0%,i,i
COCCNC(=S)N/N=C(\C)c1ccc(-n2ccnc2)cc1,10µM*,1%,i,?,?,i
COc1cc(OC)c(OC)cc1CNC(=O)c1ccc(COc2ccccc2)cc1,-26%,-13%,?,-3%,12µM*,i
Cc1ccc(NC(=O)/C=C/c2ccc(Cl)cc2)nc1,-11%,31%[11.3 µM],i,-2%,i,i
CCCCOc1ccc(CONS(=O)(=O)c2ccc(NC(C)=O)cc2)cc1Cl,-6%,-11%,i,-6%,15µM*,i
CCC12CN3CC(C)(CN(C1)C3c1c(C)n(C)c3ccccc13)C2=O (centres undefined),nt,1%,i,nt,i,i
Cc1c(C(=O)NCCN2CCC(c3ccccc3)CC2)cnn1-c1nccc(-c2cccs2)n1,nt,nt,nt,nt,nt,28µM*
Cc1ccc(CC(=O)NCc2ccc(F)cc2)cc1,7.3µM*,nt,?,9.2µM*,?,i
CCOc1cc(/C=N\NC(=O)c2ccc(NC(=O)C(C)(C)C)cc2)ccc1OC(=O)c1ccc(C)cc1,7%,-6%,i,11%,i,i
O=C(O)c1cccc(-c2nnn(Cc3ccccc3Cl)n2)c1,0%,11µM*,i,4%,i,i
Cc1cccc(NC(=O)Cc2nnc(NC(=O)Nc3ccccc3F)s2)c1,2%,nt,i,4%,?,i
